Experimental data reported in PubChem BioAssay AID2012 (Sanford-Burnham Center for Chemical Genomics, 2009).
Hit rate of the full screen: of about 290,000 compounds, about 2,700 (0.93%) were called active. The rule behind the calls is not given here. What follows is part of a selection rich in actives, with near analogues and random picks from the rest.

Target: Eukaryotic translation initiation factor 4H (Homo sapiens) (UniProt Q15056)
Experiment: human eIF4H binding inhibitors, primary screen, translation initiation inhibitor project, biochemical, uHTS, fluorescence polarization (AID 2012);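 note: calls also rest on retests at 20 µM and on dose response follow-up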
Settings: eIF4H fluorescence polarization binding assay, stronger effect = higher value

SMILES	inhibition (at 35 µM)	inhibition (confirmation average, at 20 µM)
O=C(CCCN1C(=O)/C(=C/c2ccco2)SC1=S)Nc1ccccc1	77.4% (inactive)	3.8%
Cc1cc(C)c2nc(-c3ccco3)cc(C(=O)O)c2c1	103% (active)	
Cc1cc(/C=C2/SC(=O)N(CC(=O)N3CCCC3)C2=O)c(C)n1C	8.5% (inactive)	
COc1ccccc1OCc1ccc(C(=O)N2CCN(C)CC2)o1	0.9% (inactive)	
CCOC(=O)CSc1nc(N2CCOCC2)c2c(c1C#N)CC(C(C)C)OC2 (stereo not drawn)	-6.3% (inactive)	
Cc1ccccc1C(=O)NC(=S)NC1CC1	-17.7% (inactive)	
Cc1cc(C)c2c(-c3ccc(F)cc3)c(C#N)c(=O)n(C)c2n1	-1.8% (inactive)	
Cc1cccnc1CC(C)NC(=O)c1cc(COc2cncc(Cl)c2)on1 (stereo not drawn)	-1% (inactive)	
CCOc1ccc(N(CC(=O)NCCOc2ccccc2OC)S(=O)(=O)c2ccccc2)cc1	-3.8% (inactive)	
CN(Cc1ccccc1)C(=O)c1ccc(NC2=NC3CS(=O)(=O)CC3S2)cc1 (stereo not drawn)	-7.2% (inactive)	
Clc1ccccc1CSc1nnc(-c2ccco2)c(-c2ccco2)n1	96.6% (active)	94.4%
Cc1ccc(Nc2nc(C)cc(C)c2C(N)=O)cc1	5.6% (inactive)	
CN1C(=O)/C(=C/c2ccco2)SC1=Nc1cccc(C(=O)O)c1	99% (active)	106%
Cc1cc(=O)n2[nH]c(-c3sccc3-n3c(C)ccc3C)cc2n1	93.9% (active)	97.8%
O=C(Nc1ncc([N+](=O)[O-])s1)C1COc2ccccc2O1 (stereo not drawn)	-6.7% (inactive)	
Cc1c(CCC(=O)O)c(=O)oc2cc3occ(-c4ccccc4)c3cc12	14.4% (inactive)	
COc1cc(/C=N/O)ccc1OCc1ccc([N+](=O)[O-])cc1	0.1% (inactive)	
CCC(Cc1ccccc1)NS(=O)(=O)c1ccc2c(c1)NC(=O)CS2 (stereo not drawn)	-2.9% (inactive)	
Cc1ccc(-c2n[nH]c(=S)n2/N=C/c2cc3c(cc2[N+](=O)[O-])OCO3)cc1	29.5% (inactive)	
COc1ccc(C)cc1Nc1nc(C)nc2c1oc1ccccc12	-11.2% (inactive)	
Cc1ccc(N=C2NC(=O)/C(=C/C=C/c3ccco3)S2)cc1C	75.9% (active)	90.3%
Cc1ccc(C(C)C)cc1OCC(=O)Nc1ccccc1N1CCCC1	-15.8% (inactive)	
Cc1ccc2[nH]c(=O)c(CN(C)S(=O)(=O)c3cccc4nonc34)cc2c1	-5.4% (inactive)	

SMILES	inhibition (at 35 µM)	inhibition (confirmation average, at 20 µM)
O=C(CNC(=O)C1COc2ccccc2O1)N/N=C/c1cc(Br)c(O)c(Br)c1 (stereo not drawn)	7.4% (inactive)	
CS(=O)(=O)C1=NN2C(=N)/C(=C\c3ccc(OCCOc4ccccc4)cc3)C(=O)N=C2S1	16.1% (inactive)	
COc1cnc(-c2ccccn2)nc1Oc1ccc(C(C)(C)C)cc1	11.9% (inactive)	
Cc1ccc(NC(=O)c2ccc(Oc3ncccn3)cc2)cc1	0.1% (inactive)	
O=C(CN1C(=O)C2C3C=CC(C3)C2C1=O)NCCc1ccccc1Cl (stereo not drawn)	-10.5% (inactive)	
CC(CC(=O)N1CCN(S(=O)(=O)c2ccccc2)CC1)n1cncn1 (stereo not drawn)	-2.7% (inactive)	
Cc1cc2ccccn2c1C(=O)c1cccc(F)c1	-9.7% (inactive)	
O=C(/C=C/c1ccco1)NC(=S)N1CCCCC1	5.7% (inactive)	
COc1ccc(CNS(=O)(=O)c2ccc(-c3cnc(C4CC4)o3)cc2)cc1	-9.2% (inactive)	
C/C(=N\Nc1ncc(Cl)cc1Cl)c1ccc(S(=O)(=O)NCc2ccco2)cc1	-4.5% (inactive)	
COc1ccc(-c2nc3n(c(=O)c2C#N)CCS3)c(OC)c1	5.3% (inactive)	
Cc1cc(=O)[nH]c(SCc2cc(Cl)ccc2OC(F)F)n1	-16.4% (inactive)	
CCOc1ccc(NC(=O)CC(Cc2ccc(Cl)cc2)C(=O)O)cc1 (stereo not drawn)	-6.5% (inactive)	
O=C(NC1CCCC1)C(c1ccc(Cl)cc1)N(C(=O)c1csnn1)C1CC1 (stereo not drawn)	-6.1% (inactive)	
N[C@@H](Cc1ccccc1)C(=O)N1CCC(C(=O)NCC(=O)Nc2ccc(F)cc2)CC1	20% (inactive)	
CC(=O)Oc1ccc(-c2cccc(C(=O)N3CCCCC3)c2)cc1	5.5% (inactive)	
CN1/C(=C\C=C2\N=C(c3ccc(F)cc3)OC2=O)C(C)(C)c2ccccc21	128% (active)	97%
CS(=O)(=O)N1CCc2cc(C(=O)Nc3ccccc3Br)ccc21	-0.6% (inactive)	
CCc1nnc(NC(=O)Cc2cccs2)s1	19.2% (inactive)	
O=C(NCCCn1ccnc1)/C(=C\c1ccccc1F)NC(=O)c1ccccc1	-6.4% (inactive)	
CCOc1ccc(-n2cnnn2)cc1S(=O)(=O)N1CCC(C)CC1C (stereo not drawn)	3.6% (active)	90.8%
O=C1OC(/C=C/c2ccccc2)=NC/1=C/c1ccco1	76.9% (inactive)	4.3%
O=C(NCC(=O)N1CCN(c2ccccc2O)CC1)c1ccc2ccccc2c1	6% (inactive)	

SMILES	inhibition (at 35 µM)	inhibition (confirmation average, at 20 µM)
Cc1ccccc1C(=O)N1CCC(C(=O)Oc2ccc(C#N)cc2)CC1	-15.9% (inactive)	
Cc1cc2ccccc2n1CCNC(=O)COc1ccc2ccccc2c1	21% (inactive)	
Cc1cccc(NC(=O)CN2C(=O)c3ccccc3C2=O)c1C	9.4% (inactive)	
CNC(=O)c1sc(Nc2ccc(OCc3ccccc3)cc2)nc1C	8% (inactive)	
CC(=O)N1c2ccc(S(=O)(=O)N(C)CC(=O)N(C)Cc3ccccc3)cc2CC1C (stereo not drawn)	2.8% (inactive)	
CCc1ccccc1S(=O)(=O)Cc1ccc(C(=O)NCCc2ccccc2)o1	-13% (inactive)	
COc1ccccc1C(=O)N/C(=C/c1ccco1)C(=O)Nc1ccc(C(=O)O)cc1	59.8% (active)	65.3%
COc1ccc(Br)cc1/C=N/NC(=O)c1cccc(S(=O)(=O)N2CCOCC2)c1	-3.8% (inactive)	
CCOC(=O)CNC(=O)CSc1nc2cccnc2n1CC	5.8% (inactive)	
Cc1c(C(C)(C)O)[nH]c2ccc(C#N)cc12	2.9% (inactive)	
CCSc1nnc(NC(=O)c2ccc(C)cc2)s1	-9.1% (inactive)	
Cc1cccc(NC(=O)c2sc3nc(N4CCOCC4)c4c(c3c2N)CCCC4)c1	-4.2% (inactive)	
COC(=O)c1cnn2c(C(F)(F)F)cc(-c3ccco3)nc12	-0.4% (inactive)	
COc1cccc(CC(=O)Nc2nc(-c3ccc(OC)c(OC)c3)cs2)c1	6.8% (inactive)	
N#Cc1ccccc1CN1C(=O)S/C(=C/c2cccn2-c2cccc(C(=O)O)c2)C1=O	81.6% (active)	74.8%
CCOc1ccc(OCC(=O)Nc2c3c(nn2C(C)(C)C)CS(=O)(=O)C3)cc1	-13.7% (inactive)	
O=c1[nH]c(=S)[nH]c2[nH]c(=S)[nH]c12	88.2% (active)	
O=C(COC(=O)CCC(=O)c1cccs1)NCc1ccco1	87% (active)	63.4%
COc1ccc(C)cc1-n1nnnc1SCC(=O)c1cc(C)n(Cc2ccco2)c1C	64.8% (active)	
COc1cccc(NC(=O)C(=O)c2cn(CC(=O)N3CCOCC3)c3ccccc23)c1	-12.2% (inactive)	
COc1cc([C@H](Cc2ccccc2)NC(C)=O)oc(=O)c1	100% (active)	
NS(=O)(=O)c1ccc(CCNC(=O)Nc2ccc(Cl)cc2)cc1	-4.8% (inactive)	
Cc1c(C)c2ccc(OCC(=O)N3CCC(C(=O)O)CC3)c(C)c2oc1=O	-4% (inactive)	

SMILES	inhibition (at 35 µM)	inhibition (confirmation average, at 20 µM)
COc1ccc(C(=O)/C=C/c2ccc(-c3ccccc3)cc2)cc1CSCC(=O)O	82.3% (inactive)	47.3%
COc1ccc(C23NCCN2C(=O)c2ccccc23)cc1 (stereo not drawn)	-1.8% (inactive)	
COc1ccc(S(=O)(=O)N2CCOC2CNC(=O)C(=O)NCc2ccncc2)cc1C (stereo not drawn)	-2.1% (inactive)	
COc1ccc(-c2csc(Cc3nc(O)cs3)n2)cc1	20.3% (active)	82.6%
CCN(CC)S(=O)(=O)c1ccc(-c2cn3ccc(C)cc3n2)cc1	1.1% (inactive)	
CS(=O)(=O)N1CCCC(C(=O)Nc2ccccc2C(F)(F)F)C1 (stereo not drawn)	-2% (inactive)	
Cc1cc(NC(=O)CN2CCCC(C)C2)n(-c2nc3ccccc3s2)n1 (stereo not drawn)	-0.6% (inactive)	
CC(Oc1ccccc1)C(=O)Nc1c2c(nn1-c1ccccc1)CS(=O)C2 (stereo not drawn)	-8.2% (inactive)	
CCOc1ccc(-c2n[nH]c(=S)n2/N=C/c2cc3c(cc2[N+](=O)[O-])OCO3)cc1	86.2% (active)	80.4%
NC(=O)c1c(NC(=O)CSc2nc(N)cc(=O)[nH]2)sc2c1CCCC2	15.5% (inactive)	
C=CCOc1cccc(C2C(C(=O)c3ccc(C)o3)=C(O)C(=O)N2CCCn2ccnc2)c1 (stereo not drawn)	-4.1% (inactive)	
COc1ccc(OC)c(-n2c(-c3ccn[nH]3)n[nH]c2=S)c1	-6% (inactive)	
O=C(c1cccs1)N(C(=O)c1cccs1)c1ccccn1	-8.6% (inactive)	
CCN1CCN(CCNC(=O)c2ccc(/C=C3/Sc4ccccc4N(Cc4cccc(C)c4)C3=O)cc2)CC1	-0.9% (active)	95.1%
CCCN(c1ccc(C)cc1)c1nc(=O)c2cccnc2s1	91.1% (active)	
CCOc1ccccc1NC(=O)CCc1nnc2ccc(NCc3ccco3)nn12	13.1% (inactive)	
CCN(C(=O)C1CCCN(c2nc(-c3ccc(OC)cc3)no2)C1)c1ccc(OC)cc1 (stereo not drawn)	-11.8% (inactive)	
O=c1nc(N/N=C/c2ccco2)cn[nH]1	76.3% (active)	73.4%
CCOc1ccc(C(=O)Nc2c3c(nn2-c2ccccc2)CS(=O)(=O)C3)cc1	-1.2% (inactive)	
C=CCn1c(SCc2csc(C)n2)nc2scc(-c3ccc(C)o3)c2c1=O	4.9% (inactive)	
O=C1NC(c2cccc(Cl)c2)Nc2ccccc21 (stereo not drawn)	-8.5% (inactive)	
Cc1ccc(C(=O)Oc2coc(CSc3nnc(NC(=O)c4cccs4)s3)cc2=O)cc1C	65.8% (active)	85.6%
